Results on 39 molecules are retold here after PubChem BioAssay (EPA / NIEHS).

Where “and” joins values, the source holds several entries; their conditions need not be identical. Equal entries are not always repeated. Where a structure was tested more than once in an assay, its records may differ in their call. Calls of active or inactive are those of the source. The calls were made as follows: active = hit-call score of the fitted dose curve at least 0.9, where 1 is the maximum; inactive = score below 0.9.

Read-out in this assay: Pselectin, SELP (gene 6403)
The assay is described as follows: BSK_4H_Pselectin: BioMAP Diversity Plus: 4H Assay for Pselectin Biomarker Activity (AID 2283026). The conditions noted are these: primary human endothelial cells (HUVEC); actives raise or lower the signal. The protocol: BSK_4H is a cell-based, multiplexed-readout assay that uses umbilical vein endothelium, a human vascular primary cell, with measurements taken at 24 hours after chemical dosing in a 96-well plate.BSK_4H_Pselectin is an assay component measured in the BSK_4H assay. It measures P-Selectin antibody related to regulation of gene expression using ELISA technology.Data from the assay component BSK_4H_Pselectin was analyzed into 1 assay endpoint. This assay endpoint, BSK_4H_Pselectin, was analyzed with bidirectional fitting relative to DMSO as the negative control and baseline of activity. Using a type of binding reporter, gain or loss-of-signal activity can be used to understand changes in the signaling as they relate to the gene SELP. Furthermore, this assay endpoint can be referred to as a primary readout, because this assay has produced multiple assay endpoints where this one serves a signaling function. To generalize the intended target to other relatable targets, this assay endpoint is annotated to the cell adhesion molecules intended target family, where the subfamily is selectins.
The levels of cell surface (or secreted, indicated by the prefix "s") biomarker endpoints were measured by ELISA. Overt cytotoxicity to cells in confluent adherent cultures (all systems other than the BT system) was assessed by measuring total protein levels using sulforhodamine B (SRB) staining in parallel cultures at the time of biomarker measurements, indicated as SRB endpoints. For proliferation assays for adherent cell types, individual cell types are cultured at sub-confluence and relative cell numbers quantified by SRB staining at time points optimized for each system (48 h: 3C and CASM3C systems; 72 h: BT and HDF3CGF systems; 96 h: SAg system). SRB was performed by staining cells with 0.1% SRB after fixation with 10% TCA and reading wells at 560 nm.Viability and proliferation of PBMC (T cells) was quantified by Alamar Blue reduction for the SAg and BT systems. For PBMC viability (referred to as PBMC Cytotoxicity within the assay endpoint names), cells were plated (75,000/well in a 96-well plate) and then chemical samples added for 1 h before addition of activators, SEB and TSST-1 (20 ng/mL final concentration each). Cells were incubated for 90 h. Then, Alamar Blue (20 uL/well) (Invitrogen, Cat DAL1100) was added for 6 h, and the plates were read with a fluorescence microplate reader at 546/580 nm (excitation/emission). For PBMC proliferation, cells were plated and activated as above but incubated for only 16 h prior to addition of Alamar Blue. Plates were read after 6 h.
As for `Cc1cc(N=Nc2ccccc2C)ccc1N`, the AC50 was 29.1 µM (active). As to `CNC(=O)Oc1cccc2c1OC(C)(C)C2`, the result was inactive. For `OCCCl`, the outcome was inactive. On the same count and under the same terms, under `c1ccc(N=Nc2ccccc2)cc1` stands “inactive”; under `OCCOCCO`, “inactive”. The same measure, in the same setting: with `CCOC(=O)[C@]1(c2ccccc2)Oc2ccccc2[C@@H]1N` the entry was “inactive”.

Consider `CN(C)c1ccccc1`, for which the outcome was inactive. For the molecule `Nc1ccc(Oc2ccc(N)cc2)cc1`, the outcome was inactive. `ClCCOCCCl`: the outcome was inactive. Take `Cc1ccc([N+](=O)[O-])cc1`: the result was inactive. For `C=CCc1ccc2c(c1)OCO2`, the result was inactive. In the case of `CN(C)C(=O)Nc1ccc(Cl)cc1`, the outcome was inactive. As to `c1ccc2c(c1)-c1cccc3cccc-2c13`, the result was inactive. For the molecule `Nc1ccc(Cl)cc1N`, the AC50 is 1.11 µM (active).

Turning to `COC(=O)Nc1nc2ccccc2[nH]1`, the outcome was inactive. For the molecule `Nc1ccc(N=Nc2ccccc2)cc1`, the outcome was inactive. Take `CCCCCCCCOC(=O)c1ccc(C(=O)OCCCCCCCC)c(C(=O)OCCCCCCCC)c1`: the result was inactive. Regarding `CCOc1cccc(C2(N3CCN(c4ccccc4)CC3)CCC(C)CC2)c1` (stereo not given), the outcome was inactive. The same measure, in the same setting: under `CCCSC(=O)N(CCC)CCC` stands “inactive”. On to `CCCCCOC(=O)c1ccccc1C(=O)OCCCCC`, for which the AC50 is 20 µM (active). `[O-][Cl+]O`: the result was inactive. For `C1=Cc2cccc3cccc1c23`, the outcome was inactive.

Regarding `CCCCCCCCn1sccc1=O`, the concentration at half-maximal activity (AC50) is 8.69 µM (active). Regarding `CC(O)CCO` (stereo not given), the outcome was inactive. As to `Cc1ccc(N)cc1`, the outcome was inactive. As for `CCC12COCN1COC2`, the outcome was inactive. Consider `CCNS(=O)(=O)C(F)(F)C(F)(F)C(F)(F)C(F)(F)C(F)(F)C(F)(F)C(F)(F)C(F)(F)F`, for which the AC50 was 30 µM (active) and 43.4 µM (active); the outcome was inactive. As to `CC(C)COC(=O)c1ccccc1C(=O)OCC(C)C`, the result was inactive. Regarding `C[N+](C)(C)CC1CO1` (stereo not given), the result was inactive. For `[Cl-].[Cl-].[Hg+2]`, the AC50 was 33 µM (active).

`CO[C@@H]1[C@H](OC(=O)NC(=O)CCl)CC[C@]2(CO2)[C@H]1[C@@]1(C)O[C@@H]1CC=C(C)C`: the AC50 is 2.09 µM (active). On to `CCCCC(CC)COC(=O)c1ccc(C(=O)OCC(CC)CCCC)c(C(=O)OCC(CC)CCCC)c1` (stereo not given), for which the outcome was inactive.

With `CCC(C)c1ccc(O)cc1` (stereo not given), the outcome was inactive. Still for that read-out and setting: with `Cc1cccc(N)c1N` the entry was “inactive”; with `Clc1ccc(Cl)c(Cl)c1`, “inactive”; with `O=[N+]([O-])c1ccc(Oc2ccc(Cl)cc2Cl)cc1`, “inactive”. On to `c1ccc2c(c1)oc1ccccc12`, for which the result was inactive.

As to `CCN(CC)CCO`, the outcome was inactive.

With `c1ccc(NNc2ccccc2)cc1`, the outcome was inactive.
